Measured values published in ChEMBL document CHEMBL3433997, “St. Jude Leishmania screening dataset” (2016).

Assays:
Type in all cases: functional
[1] = target: Solute carrier family 2, facilitated glucose transporter member 1 (Homo sapiens) (UniProt P11166); experiment: ST_JUDE_LEISH: Cytotoxicity at 2uM final concentration against transgenic Leishmania Mexicana promastigotes LmGLUT1 that are glucose transport deficient and complemented with the human glucose transporter GLUT1. Activity is measured by DNA content using SYBR green in vitro
Solute carrier family 2, facilitated glucose transporter member 1 (Homo sapiens), sequence (P11166 whole entry): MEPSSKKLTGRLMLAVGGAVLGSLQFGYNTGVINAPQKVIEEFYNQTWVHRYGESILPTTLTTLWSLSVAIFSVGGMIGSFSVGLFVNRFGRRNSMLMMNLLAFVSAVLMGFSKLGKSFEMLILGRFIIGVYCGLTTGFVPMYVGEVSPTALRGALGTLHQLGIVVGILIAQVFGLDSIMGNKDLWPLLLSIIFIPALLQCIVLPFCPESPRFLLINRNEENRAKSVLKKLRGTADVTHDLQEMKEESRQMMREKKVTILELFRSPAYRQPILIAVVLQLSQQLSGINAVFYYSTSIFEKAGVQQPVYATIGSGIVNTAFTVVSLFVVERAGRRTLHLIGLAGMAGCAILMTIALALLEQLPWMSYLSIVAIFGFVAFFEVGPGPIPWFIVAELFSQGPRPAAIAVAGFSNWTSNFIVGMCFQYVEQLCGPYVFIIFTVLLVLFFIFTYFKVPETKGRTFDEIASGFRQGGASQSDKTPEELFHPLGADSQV

[2] = target: Hexose transporter 1 (Plasmodium falciparum) (UniProt O97467); experiment: ST_JUDE_LEISH: Cytotoxicity at 2uM final concentration against transgenic Leishmania Mexicana promastigotes LmPfHT that are glucose transport deficient and complemented with the Plasmodium falciparum hexose transporter. Activity is measured by DNA content using SYBR green in vitro
[3] = target: Glucose transporter (Leishmania mexicana) (UniProt O61059); experiment: ST_JUDE_LEISH: Cytotoxicity at 2uM final concentration against transgenic Leishmania Mexicana promastigotes LmGT2 that are glucose transport deficient and complemented with the L. Mexicana glucose transporter 2. Activity is measured by DNA content using SYBR green in vitro

SMILES	inhibition [1]	inhibition [2]	inhibition [3]
O=C(NCc1ccc(F)cc1)c1cnc(N2CCN(c3ccncc3)CC2)c(Cl)c1	22.7%	11.6%	5.45%
CN=C(NC)c1cccc(NC(=O)C=Cc2ccc(C=CC(=O)Nc3cccc(C(=NC)NC)c3)cc2)c1	0.52%	2.48%	-0.11%
CCNc1cc(C(=O)N[C@@H](Cc2ccccc2)[C@H](O)CNCC(C)C)cc(N2CCCC2=O)c1	2.24%	1.42%	-1.69%
COc1ccc(Cl)cc1N1CCN(CCCNC(=O)c2ccc(-c3nc4c(C)cccc4[nH]3)s2)CC1	1.19%	-0.51%	-1.08%
CC(=O)N1CCN(c2ccc(NC(=O)c3oc(-c4ccccc4)nc3C(F)(F)F)cn2)CC1	1.92%	1.42%	1.05%
O=C(NCC1CCN(Cc2cccc(C(F)(F)F)c2)C1)c1cc(-c2cccc(C(F)(F)F)c2)cs1 (centres undefined)	3.9%	2.69%	5.94%
CO/C(=C\C=C\c1cc2cc(Cl)c(Cl)cc2[nH]1)C(=O)NCCCN1CCC(c2ccccc2)CC1	2.73%	5.04%	1.33%
COc1ccc(CNCc2ccc(F)cc2)cc1-c1ccc(S(=O)(=O)NCCN2CCCC2)c(C)c1	2.82%	3.53%	-2.85%
FC(F)(F)c1ccc2[nH]ccc(=NN=Cc3ccccc3)c2c1	1.45%	-0.56%	0.98%
O=S(=O)(c1c(Cl)cc(Cl)cc1Cl)N1CCCCC(c2ccc(C(F)(F)F)cc2)=N1	5.69%	8.89%	6.28%
COc1ccc2nccc(NC(=O)C3(O)CCC(NCc4ncc5c(c4Cl)OCCO5)CC3)c2n1 (centres undefined)	7.91%	8.5%	2.13%
CCCCCCN1CCCN(Cc2ccc(C(=O)Nc3ccc(Cl)cc3)cc2)CC1	12.3%	13.8%	12.5%
CCCC(=O)NC(NC(=S)Nc1ccc([N+](=O)[O-])cc1)C(Cl)(Cl)Cl (centres undefined)	-1.2%	-0.54%	-0.01%
Cc1nc2c(Nc3nc(-c4ccncc4)cs3)ncnc2n1-c1ccccc1Cl	45.1%	38.8%	13.4%
Cc1cccc(CN2CCCC3(CCN(Cc4ccccc4O)C3)C2)c1 (centres undefined)	2.62%	1.27%	-0.38%
Cc1cccc2nc(-c3cccc(-c4ccc(NC(=O)c5cccc(C(N)=O)c5)cc4)c3)[nH]c12	1.01%	1.42%	1.38%
O=C(CCCCCNC(=O)c1ccc(O)c(-c2ccc(Cl)c(Cl)c2)c1)NC1CCCCCC1	4.53%	3.51%	4.8%
CC(C)(C)OC(=O)NCc1ccc(Nc2nnc(-c3cccc(C(=O)NCCC(c4ccccc4)c4ccccc4)c3)o2)cc1	8.74%	10.6%	7.8%
COc1ccc(CN(C)CCCOc2ccc(NC(=O)c3cccc4c(=O)c5cccc(C)c5[nH]c34)cc2)cc1OC	4.56%	4.25%	3.39%
COc1ccc(Nc2nc(NCc3ccco3)c3ccccc3n2)cc1	25.5%	20%	12.1%
CCCCCCCCc1c(C)[nH]c(C)c(Cl)c1=O	0.5%	0.28%	-0.99%
COc1ccc(N2CCN(CCCNC(=O)c3ccc(NC(=O)c4cc(Cl)cc(Cl)c4)cc3)CC2)c(OC)c1	4.49%	0.82%	3.87%
CCN(CC)S(=O)(=O)c1ccc(C(=O)Oc2ccccc2N(Cc2ccc(OC)cc2)C2=NS(=O)(=O)c3ccccc32)cc1	3.69%	2.22%	2.59%

SMILES	inhibition [1]	inhibition [2]	inhibition [3]
O=C(NCCN1CCCCC1)c1ccc(CNC(=O)c2ccc(O)c(-c3ccc(Cl)c(Cl)c3)c2)cc1	0.15%	0.04%	-0.59%
CCn1ccc2c(N3CCCCS3(=O)=O)cc(C(=O)N[C@@H](Cc3ccccc3)[C@H](O)CNC3CCCCC3)cc21	5.11%	5.66%	3.42%
CCCc1cc(OC)c(C[C@H]2c3cc(O)c(Cl)cc3CCN2C)cc1OC	0.24%	1.13%	1.4%
Cc1cc(O)c(CN(C)Cc2ccc3c(c2)OCO3)cc1C(C)C	-0.84%	-1.41%	0.04%
O=C(Nc1ccc(N2CCCN(Cc3cccc(F)c3)CC2)cc1)c1cccs1	-0.38%	-0.87%	-3.03%
CC(C)CNCc1cccc(-c2cccc(CNC3CCN(Cc4ccccc4)CC3)c2)c1	1.93%	2.58%	1.83%
CCOc1cc(C(C)C)ccc1N1CCN(CCCCNC(=O)c2ccc(NC(=O)c3ccc(Cl)cc3)cc2)CC1	4.38%	2.39%	2.86%
NC(=O)c1ccc(-c2ccc3ccnc(N)c3c2)cc1	7.25%	6.12%	4.88%
CCN(CC)CCN(Cc1ccc(-c2ccc(C(F)(F)F)cc2)cc1)C(=O)Cn1c(CCc2cc(F)cc(F)c2)nc(=O)c2ccccc21	1%	1.07%	1.47%
CC(=O)c1ccc(NC(=O)Nc2ccc3nccc(N4CCN(C)CC4)c3c2)cc1	1.22%	1.77%	1.46%
COc1ccc2nccc([C@@H](O)CN3CCC(NCc4ccc5scnc5c4)CC3)c2c1	3.81%	2.6%	3.04%
CCC1CN(S(=O)(=O)c2ccc3c(c2)NC(=O)CC(=O)N3)c2cc(Cl)ccc2O1 (centres undefined)	2.65%	2.92%	3.29%
O=[N+]([O-])c1cccc(CNC2CCN(Cc3ccc(C(F)(F)F)cc3)CC2)c1	2.18%	2.08%	3.71%
CCOC(=O)c1ccc(NC(=O)N[C@@H](Cc2ccccc2)C(=O)NC2CCN(Cc3ccc(OCCCN(C)C)cc3)C2)cc1 (some centres undefined)	-0.91%	0.74%	0.98%
Cc1nc2nc(N)nc(N)c2c(C)c1Cc1ccc(Cl)cc1	33.4%	43.3%	28.7%
Cc1ccc(NC(=O)c2ccc3ncccc3c2)cc1OC1CCN(CCC(C)C)C1 (centres undefined)	2.61%	3.22%	3.54%
COc1cccc2cc(C(=O)N[C@@H](CC(C)C)C(=O)N[C@H](/C=N/N(C)C(=O)OC(C)(C)C)CC(=O)OC(C)(C)C)oc12	2.84%	3.79%	3.79%
Cn1cncc1CCCN(Cc1ccc(-c2ccc(C(F)(F)F)cc2)cc1)C(=O)Cn1c(CCc2cccc(F)c2F)cc(=O)c2cccnc21	2.28%	2.54%	1.5%
COc1ccc(CCN(C)CCCCNC(=O)c2ccc(NC(=O)c3ccc(Cl)cc3)cc2)c(OC)c1	1.64%	2.15%	2.45%
CN(c1ccc(NC(=O)Nc2cccc(Cl)c2)cc1)c1ccnc(N)n1	-0.39%	1.34%	-0.01%
COc1ccc(NC(=O)[C@H](C)Nc2cc(C)nc(NCC3CCCCC3)n2)cc1	5.31%	3.39%	3%
CCCNCc1ccc(-c2ccc(CN(CCOC)C(=O)c3cscn3)cc2)nc1	1.92%	1.83%	2.19%
COc1cc(C2Nc3ccc4ccccc4c3C3=C2C(=O)CC(C)(C)C3)ccc1Oc1ccc([N+](=O)[O-])cc1C#N (centres undefined)	4.18%	4.07%	-0.66%

SMILES	inhibition [1]	inhibition [2]	inhibition [3]
c1ccc2c(c1)CN(CC1CCOCC1)CC1(CCN(Cc3c[nH]c4cnccc34)CC1)O2	0.57%	1.23%	0.88%
c1ccc(-c2ccc(CNCCCNc3nc4ccccc4[nH]3)cc2)cc1	4.26%	9.56%	6.92%
Cc1cc(N[C@@H](CC(C)C)C(=O)NCCOc2ccccc2)nc(NCCc2ccc(F)cc2)n1	2.19%	2.57%	-0.16%
O=C(NC(Nc1ccc([N+](=O)[O-])cc1)C(Cl)(Cl)Cl)c1cccc(Cl)c1 (centres undefined)	4.07%	3.95%	3.37%
N#Cc1ccc2c(c1)CCN(CCC1CCC(NC(=O)Nc3cnc4ccccc4c3)CC1)C2 (centres undefined)	2.8%	3.15%	2.03%
Cn1nccc1C(=O)NCCNCc1cccc(-c2cccc(-c3nc4cc(C(F)(F)F)ccc4[nH]3)c2)c1	2.84%	1.83%	0.31%
COc1ccc2ccccc2c1CCCCN1CCN(CC(c2ccc(F)cc2)N2CCC2)CC1 (centres undefined)	4.25%	3.64%	3.18%
CC(=O)Nc1cccc(CNc2cc(C)nc(Nc3ccc(C)cc3)n2)c1	9.07%	8.32%	0.76%
NCc1ccc(CNCc2cccc(-c3ccc(-c4nc5ccccc5[nH]4)cc3)c2)cc1	13.5%	11.8%	12.4%
COCCOc1cc(C)c(C2CCN(CCCCNC(=O)c3ccc(NC(=O)c4ccc(Cl)cc4)cc3)CC2)cc1C	8.26%	7.14%	8.98%
CCCCN(CCCC)/C(=N/C(=N)NCc1ccc(Cl)c(Cl)c1)NCCCCCCN/C(=N\C(=N)NCc1ccc(Cl)c(Cl)c1)N(CCCC)CCCC	-0.73%	-0.52%	-0.96%
CCCCNCc1ccc(-c2nc(CN(Cc3ccc(Cl)c(Cl)c3)S(=O)(=O)c3ccc(NC(C)=O)cc3)cs2)cc1	2.51%	0.43%	2.51%
CCn1c(-c2nonc2N)nc2c(-c3cccc(NC(=O)Nc4ccc5c(c4)CCC5)c3)ncc(OCCCN)c21	2.61%	3.19%	2.89%
CC[C@H](C)CNC(=O)c1ccnc(-c2ccc(CNCCCc3ccccc3)cc2)c1	1.95%	1.1%	-0.91%
Cc1ccc2c(=NN=Cc3cccc(F)c3)cc(C)[nH]c2c1	7.16%	7.52%	6.18%
COC(=O)CCCCOc1c(OC)cc(Cc2cnc(N)nc2N)cc1OC	11.2%	7.13%	7.7%
O=C1CSc2ccc(CNC3CCN(CCc4c(Cl)cnc5ccc(Cl)cc45)CC3)nc2N1	0.88%	-0.05%	-1.85%
Cc1cccc(NC(=O)c2cnc(N3CCN(c4ccncc4)CC3)c(Cl)c2)c1	23.2%	19.8%	6.53%
c1ccc2c(Nc3ccc(Cc4ccc(Nc5c6ccccc6nc6ccccc56)cc4)cc3)c3ccccc3nc2c1	6.04%	6.65%	2.95%
COc1cc2c(cc1OC)CN(CCCCc1ccc(NC(=O)c3cc(Cl)cc(Cl)c3)cc1)CC2	4.58%	4.95%	-0.56%
O=C(Nc1cccc(-c2nn3ccccc3c2-c2ccnc(Nc3cccc(C(F)(F)F)c3)n2)c1)c1c(F)cccc1F	0.32%	1.06%	0.07%
Cc1cccc(NC(=O)Nc2ccc(I)c(OCCN(C)C)c2)c1C	15.2%	9.78%	10.1%
